Source: PubChem
tim10-1 inh = growth inhibitors of tim10-1 mutant yeast; S. cerevisiae tim10-1 ts strain growth, BacTiter-Glo, 24 h; inhibition, % at 20 µM; 330,000 tested, 2.2% active; AID 463190;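 active means inhibition of at least 40%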;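 further: mutant grown at 25 °C; 0% = DMSO wells with yeast and 100% = wells holding no yeast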
tim23-1 inh = inhibits growth of tim23-1 mutant yeast. S. cerevisiae tim23-1 growth, BacTiter-Glo luminescence, 24 h. inhibition, % at 20 µM. 330,000 tested, 1.3% active. AID 463212;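 active means growth inhibition of the mutant yeast at or above 50%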;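 further: temperature-sensitive mutant grown at 25 °C; plate controls were DMSO-treated mutant yeast for no effect and medium wells lacking yeast for full effect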
NALP3 yeast inh = inhibitors of NALP3 inflammasome in yeast; Yeast reconstituted NLRP3/ASC/caspase-1, beta-gal luminescence, 24 h; inhibition, % at 10 µM; 330,000 tested, 0.39% active;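 active means inhibition of 50% or more; inactive means inhibition below 50%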;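 further: plate controls were induced DMSO wells for no effect and uninduced yeast grown without galactose for full effect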
NALP1 yeast inh = inhibitors of NALP1 inflammasome in yeast; S. cerevisiae NALP1/ASC/caspase-1 growth, X-gal OD620, 72 h; inhibition, % at 10 µM; 280,000 tested, 0.61% active; AID 2071; in the data active means inhibition mostly above about 24%, no sharp cut-off; inactive means mostly below about 32%
TIM10 inh = inhibits growth of TIM10 yeast strain; S. cerevisiae TIM10 strain growth, BacTiter-Glo luminescence, 24 h; 330,000 tested, 1.4% active; inhibition, % at 10 µM;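 active means inhibition of 40% or more at the single tested concentration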;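 further: wild-type TIM10 isogenic control strain grown at permissive 25 °C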
tim10-1 confirm = confirmation of tim10-1 mutant yeast growth inhibitors | shares compounds with tim10-1 inh | S. cerevisiae tim10-1 ts strain growth, BacTiter-Glo, 24 h | inhibition, % at 20 µM | 7,400 tested, 56% active | AID 463213;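 active means inhibition of yeast growth at or above a set limit in either of two repeat tests at 20 µM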;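 further: tim10-1 mutant grown at permissive 25 °C to find synthetic lethal compounds; 0% = DMSO yeast wells and 100% = medium wells without yeast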
tim10 confirm = TIM10 yeast growth inhibition, confirmed | shares compounds with TIM10 inh | S. cerevisiae tim10 strain growth, BacTiter-Glo luminescence, 24 h | inhibition, % at 10 µM | 4,600 tested, 63% active;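 active means inhibition of yeast growth at or above a set limit in either of two replicates at 10 µM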;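 further: this counterscreen used the strain with wild-type TIM10; 0% = yeast with DMSO and 100% = medium wells lacking yeast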
tim23-1 conf = confirmation of tim23-1 mutant yeast growth inhibitors. shares compounds with tim23-1 inh. S. cerevisiae tim23-1 growth, BacTiter-Glo luminescence, 24 h. inhibition, % at 20 µM. 4,400 tested, 83% active;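 active means inhibition above about 39% in either of two replicate wells at 20 µM, limit read from the data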;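 further: temperature-sensitive tim23-1 mutant grown at 25 °C; 0% = DMSO wells with yeast and 100% = medium wells without yeast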
Starred values were filed as active, the others as inactive; x = no result given. Most compounds without a hit are left out; they make up all but 4.1% or so of the library.

SMILES | tim10-1 inh | tim23-1 inh | NALP3 yeast inh | NALP1 yeast inh | TIM10 inh | tim10-1 confirm | tim23-1 conf | others
CC1CCN(c2cc(N)c(Cl)cc2[N+](=O)[O-])CC1 | 52* | 72* | 31 | -1 | 41* | 37* | 65* | tim10 confirm=-12
O=C1CCCCC1C(Nc1ccc(Br)cc1)c1ccccc1 (stereo unspecified) | 41* | 53* | 34 | 20 | 29 | 32* | 48*
O=C(ONC1=NCCCCC1)c1ccc(Cl)cc1 | 52* | 61* | 27 | 23 | 87* | 38* | 41* | tim10 confirm=84*
N#C/C(=C\c1cccnc1)C(=O)NC1CCCCC1 | 58* | 70* | 4 | x | 65* | 41* | 70* | tim10 confirm=-18
COc1ccc(-c2csc(NC(=O)CC(C)C)n2)cc1 | 10 | 6 | 9 | 5 | 39 | x | x
O=C(c1ccco1)N1c2ccccc2Sc2ccccc21 | -15 | -9 | -11 | 7 | 12 | x | x
COc1cc(CC(=O)Nc2nc(-c3ccccc3)c(C(C)=O)s2)cc(OC)c1OC | 2 | 7 | 21 | -28 | 17 | x | x
Cc1ccccc1NC(=S)N1CCC(NC(=O)c2ccco2)CC1 | -15 | 2 | 6 | 4 | 5 | x | x
CN(C)C(CNC(=O)c1coc2ccccc2c1=O)c1ccccc1 (stereo unspecified) | 8 | 13 | 6 | 12 | -19 | x | x
COc1cccc(C(=O)NC(=S)Nc2ccccc2N2CCOCC2)c1 | 44* | 53* | 18 | 16 | 39 | 30* | 46*
COc1ccc(-c2nc(N3CCCCCC3)sc2C(=O)c2ccccc2)cc1 | 28 | 28 | 24 | 19 | 21 | x | x
CCc1ccc(-c2cn(C3CCCCC3)c(=S)[nH]2)cc1 | 45* | 46 | 21 | 0 | 53* | 46* | x | tim10 confirm=56*
COc1ccc(Cn2c(SCc3ccccc3C)nc3cc(OC)c(OC)cc3c2=N)cc1 | 50* | 51* | 16 | 35 | 3 | -27 | 1
Fc1ccc(CN2CCN(c3ncnc4scc(-c5ccc(F)cc5)c34)CC2)cc1 | 50* | 54* | 11 | 5 | 26 | 46* | 53*
CNC(=O)c1c(NC(=O)C2=COCCO2)sc2c1CCC(C)C2 (stereo unspecified) | 51* | 56* | 9 | 0 | 31 | 23 | 50*
COc1ccc(Cl)cc1C(=O)NNC(=O)CCNS(=O)(=O)c1ccccc1 | 10 | -1 | -3 | x | 1 | x | x
O=C(O/N=C1\C(=O)N(c2ccccc2)c2ccccc21)C1CC1 | 47* | 69* | 0 | -34 | 40 | 44* | 64*
CC(C)CC1NC(=O)N(Cc2cc(=O)n3ccsc3n2)C1=O (stereo unspecified) | -7 | 0 | -2 | -6 | -5 | x | x
Cc1sc(N)nc1-c1ccc(Oc2ccccc2)cc1 | 40* | 69* | 37 | 95* | 29 | 50* | 57*
O=CN1CCN(c2c([N+](=O)[O-])c(=O)oc3ccccc23)CC1 | 4 | 1 | -4 | 14 | 4 | x | x
Cc1ccc(/C(N)=N/OC(=O)c2cc(-c3ccccc3)nc3ccccc23)cc1 | 70* | 84* | 1 | 16 | 86* | 64* | 80* | tim10 confirm=86*
COc1ccc2[nH]c(=O)c(CN(CC3CCCO3)C(=S)Nc3ccccc3)cc2c1 (stereo unspecified) | 14 | 16 | 3 | 8 | 4 | x | x
CCOC(=O)c1c(C)n(C)c2ccc(O)c(CN3CCN(C)CC3)c12 | -16 | -18 | 8 | -1 | -12 | x | x
Cc1ccccc1/C=C1\C(=O)Nc2ccc(F)cc21 | 44* | 53* | 33 | 34 | 26 | 38* | 61*
Cc1ccc(C(=O)Nc2nnc(C3CCCCC3)s2)o1 | 46* | 52* | 18 | 18 | 24 | 35* | 45*
N/C(Cc1cccc2ccccc12)=N\OC(=O)c1ccc2c(c1)OCO2 | 48* | 20 | -8 | 11 | 60* | 39* | x | tim10 confirm=32*
NNC(=O)c1cccc(COc2cccc(Br)c2)c1 | 45* | 51* | 7 | 1 | 36 | 29 | 18
O=C1c2ccccc2C(=O)N1CC1c2ccccc2CCN1C(=O)C1CCCCC1 (stereo unspecified) | 22 | 38 | 13 | 8 | 6 | x | x
